# About 83,000 compounds went through this panel and 20% of them were active in at least one assay; those are over-represented in the sample as a whole.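 The test compound was applied at a single concentration to cells in 96-well plates for 48 hours, and percent growth was recorded.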 Unmarked numbers belong to inactive results. Activity calls are given as the source filed them. How the source made its calls: active means growth percent below 10; inactive means the rest.
# Legend:
# Assay in all cases: NCI-60 one-dose screen, 48 h (100 = growth as untreated, 0 = no growth, -100 = all killed)
# Settings in all cases: 10 µM unless noted
# [1] = test system: HCT-15 colon
# [2] = test system: HT29 colon
# [3] = test system: SNB-75 CNS
# [4] = test system: SNB-19 CNS
# [5] = test system: U251 CNS
# [6] = test system: PC-3 prostate
# [7] = test system: UACC-62 melanoma
# [8] = test system: LOX IMVI melanoma
# [9] = test system: SK-MEL-28 melanoma
# [10] = test system: SK-MEL-2 melanoma
# [11] = test system: EKVX NSCLC
# [12] = test system: UO-31 renal
# [13] = test system: TK-10 renal
# [14] = test system: ACHN renal
# [15] = test system: CAKI-1 renal
# [16] = test system: A498 renal
# [17] = test system: CCRF-CEM leukemia
# [18] = test system: MOLT-4 leukemia
# [19] = test system: SN12C renal
Structure (SMILES),growth [1],growth [2],growth [3],growth [4],growth [5],growth [6],growth [7],growth [8],growth [9],growth [10],growth [11],growth [12],growth [13],growth [14],growth [15],growth [16],growth [17],growth [18],growth [19]
Cc1ccc2oc(=O)cc(C3c4ccc([nH]4)C(c4cc(=O)oc5ccc(C)cc45)c4ccc([nH]4)C(c4cc(=O)oc5ccc(C)cc45)c4ccc([nH]4)C(c4cc(=O)oc5ccc(C)cc45)c4ccc3[nH]4)c2c1 (stereo not given),-46.9% (active),-75.7% (active),-42% (active),-29.6% (active),-80.7% (active),-27.2% (active),-57% (active),-70.6% (active),-53.2% (active),-73.1% (active),-19.3% (active),-24.7% (active),-22.2% (active),-18.6% (active),-13.6% (active),-81.1% (active),-18% (active),-22.4% (active),
Cc1cc(N2CCCC2)nc(NC2CCCC(Nc3ccnc4cc(Cl)ccc34)C2)n1 (stereo not given),-52% (active),-70% (active),-68.6% (active),-20.3% (active),-96.1% (active),-58.1% (active),-79.8% (active),-94.2% (active),-77.5% (active),-87.5% (active),11.1%,,-74.5% (active),-98% (active),,-18.4% (active),-22.2% (active),-20.8% (active),-49.4% (active)
CC1CCNC(C)C1 (stereo not given),108%,110%,86.5%,114%,108%,90.3%,102%,100%,115%,112%,107%,93.2%,109%,106%,101%,106%,94.4%,116%,
COc1ccc(N=Nc2nccs2)c(O)c1,25.4%,40.2%,81.9%,51.4%,27.8%,42.1%,36.8%,11.5%,81.4%,64.2%,30.9%,13.1%,51.3%,,,86.5%,4.6% (active),4.68% (active),50.3%
CC(C)CC1C(=O)N2CCC[C@H]2C2(O)O[C@](NC(=O)C3C=C4c5cccc6[nH]c(Br)c(c56)C[C@H]4N(C)C3)(C(C)C)C(=O)N12 (stereo not given in full),43.1%,53.2%,35.5%,69.9%,53.4%,20.4%,56.4%,62.5%,91.3%,77.4%,54.6%,,54.6%,43.6%,61.1%,76.5%,58.3%,15.9%,40.3%
N#CN1CC[C@H](C(=O)Nc2cc3cc(C(N)=O)ccc3cn2)C1,3.81% (active),-31.2% (active),-28.4% (active),7.87% (active),-2.5% (active),2.76% (active),-34.5% (active),4.7% (active),-9.92% (active),-64.3% (active),2.35% (active),17.7%,-17.7% (active),6.51% (active),11.9%,-34.4% (active),7.66% (active),-18.1% (active),
CC(=O)c1cc2c(N)c(C(=O)Nc3cccc(F)c3C)sc2nc1C,85%,81.6%,68.1%,83.1%,93.3%,81.4%,52.1%,96.9%,97.4%,68.5%,95.7%,91.2%,100%,89.4%,,43%,86.7%,79.1%,95.1%
O=c1cc(/C(=C2/C=CC=N2)c2ccc[nH]2)c2cc(Cl)ccc2o1,35.1%,47.9%,24.6%,25.7%,14.4%,38.9%,42.9%,34.3%,61.8%,62.4%,44.8%,41%,63%,48%,55.7%,10.8%,28.3%,7.2% (active),
CCCCN1CCCn2c1nc1c2c(=O)n(CCC)c(=O)n1CCC,106%,97.8%,74.2%,96.6%,91.8%,91.3%,85.4%,93.8%,103%,90.1%,97.2%,76.8%,97.1%,88.4%,89.1%,80.2%,104%,103%,

# Source: PubChem BioAssay (NCI)
